# Measured values taken from PubChem BioAssay (EPA / NIEHS).
# Activity calls are given as the source filed them. Rule for the calls: active = hit-call score of the fitted dose curve at least 0.9, where 1 is the maximum; inactive = score below 0.9.
# Target: Heat shock factor protein 1 (Homo sapiens) (UniProt Q00613)
# Experiment: ATG_HSE_CIS: Attagene CIS-FACTORIAL HepG2 Assay for human Heat Shock Transcription Factor 1 (HSE) (AID 2282953)
# Conditions: HepG2 HSE cis-reporter, Attagene RNA transcription; actives raise or lower the signal
# Procedure: ATG_CIS is a cell-based, multiplexed-readout assay that uses HepG2, a human liver cell line, with measurements taken at 24 hours after chemical dosing in a 24-well plate.ATG_HSE_CIS is one of 52 assay component(s) measured or calculated from the ATG_CIS assay. It is designed to make measurements of mRNA induction, a form of inducible reporter, as detected with fluorescence intensity signals by Reverse transcription polymerase chain reaction (RT-PCR) and Capillary electrophoresis technology.Data from the assay component ATG_HSE_CIS was analyzed into 1 assay endpoint. This assay endpoint, ATG_HSE_CIS, was analyzed with bidirectional fitting relative to DMSO as the negative control and baseline of activity. Using a type of inducible reporter, measures of mRNA for gain or loss-of-signal activity can be used to understand the reporter gene at the transcription factor-level as they relate to the gene HSF1. Furthermore, this assay endpoint can be referred to as a primary readout, because this assay has produced multiple assay endpoints where this one serves a reporter gene function. To generalize the intended target to other relatable targets, this assay endpoint is annotated to the dna binding intended target family, where the subfamily is heat shock protein.
# Human liver HepG2 cells are transiently transfected with multiple reporter transcription units (MRTUs) in 6-well plates using FuGene 6 reagent (Roche; 3 ml FuGene/1 mg DNA). The MRTU constructs are regulated by a cis-regulating element (promoter). […] A major difference between the CIS and TRANS system is that in CIS activities of endogenous TFs are measured, whereas the TRANS assay evaluates changes in activities of exogenous, chimeric NR-Gal4 proteins. […] At the end of 24 hour incubation, total RNA was isolated using TriZol reagent (Invitrogen). The isolated RNA is then reverse-transcribed using oligo(dT) primer and Mo-MLV reverse transcriptase (Invitrogen) with DNAse I (Ambion) treatment for 30 min. The one-tenth of the produced cDNA was amplified by PCR using Taq DNA polymerase (Invitrogen) and two reporter sequence-specific primers. The PCR products were fluorescently labeled by primer extension with 6-arboxyfluorescein (6-FAM) 5'-labeled reporter sequence-specific primer (2 min at 95 C, 20 s at 68 C and 10 min at 72 C) and these products were digested with 5U of HpaI (New England Biolabs) for 2h at 37 C. The fragments were purified using Qiaquick PCR columns (Qiagen), analyzed on an ABI 3130xL genetic analyzer (Applied Biosystems) with peak positions identified by using a set of X-rhodamine (ROX)-labeled MapMarker1000 molecular weight standards (BioVentures). The raw capillary electrophoresis data was processed using Attagraph software (Attagene).
# Chain of Heat shock factor protein 1 (Homo sapiens) (Q00613 whole entry, looked up): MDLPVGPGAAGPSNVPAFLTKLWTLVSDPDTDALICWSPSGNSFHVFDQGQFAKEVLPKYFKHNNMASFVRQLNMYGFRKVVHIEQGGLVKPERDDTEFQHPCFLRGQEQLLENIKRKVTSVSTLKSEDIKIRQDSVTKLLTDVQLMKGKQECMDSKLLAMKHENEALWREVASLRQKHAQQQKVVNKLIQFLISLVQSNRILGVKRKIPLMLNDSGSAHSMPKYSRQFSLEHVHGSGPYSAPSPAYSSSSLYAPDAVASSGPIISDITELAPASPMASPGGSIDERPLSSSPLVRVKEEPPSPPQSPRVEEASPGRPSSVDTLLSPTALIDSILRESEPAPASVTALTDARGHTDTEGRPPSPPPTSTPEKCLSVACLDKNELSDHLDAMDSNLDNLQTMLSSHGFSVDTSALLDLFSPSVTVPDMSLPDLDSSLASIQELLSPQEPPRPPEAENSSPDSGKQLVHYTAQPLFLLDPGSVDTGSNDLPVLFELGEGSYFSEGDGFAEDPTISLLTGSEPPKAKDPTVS
SMILES,outcome,AC50
Nc1c(Cl)c(F)nc(OCC(=O)O)c1Cl,inactive,–
O=C(O)c1c(Cl)ccc2cc(Cl)cnc12,inactive,–
CC(C)Nc1nc(Cl)nc(NC(C)C)n1,inactive,–
COC(=O)N(C(=O)N1CO[C@@]2(C(=O)OC)Cc3cc(Cl)ccc3C2=N1)c1ccc(OC(F)(F)F)cc1,inactive,–
CC(C)(C)C(=O)C(Oc1ccc(Cl)cc1)n1cncn1 (stereo not given),inactive,–
Clc1nc(Cl)nc(Nc2ccccc2Cl)n1,inactive,–
CCCCC(C#N)(Cn1cncn1)c1ccc(Cl)cc1 (stereo not given),inactive,–
COc1cc(OC)nc(NC(=O)NS(=O)(=O)c2ncccc2OCC(F)(F)F)n1,inactive,–
CCNC(=O)NC(=O)C(C#N)=NOC,inactive,–
CS(=O)(=O)c1ccc(C(=O)C2C(=O)CCCC2=O)c([N+](=O)[O-])c1,inactive,–
CCOP(=S)(OCC)Oc1nc(Cl)n(C(C)C)n1,inactive,–
COc1ccc(-c2ccccc2)cc1NNC(=O)OC(C)C,–,50 µM (active)
CCCCOCN(C(=O)CCl)c1c(CC)cccc1CC,inactive,–
CCCCC(O)(Cn1cncn1)c1ccc(Cl)cc1Cl (stereo not given),–,76.2 µM (active)
Cn1c(-c2ccccc2)cc(-c2ccccc2)[n+]1C,inactive,–
CS(=O)(=O)c1cc(C(F)(F)F)ccc1C(=O)c1cnoc1C1CC1,inactive,–
COc1cc(Cl)c(OC)cc1Cl,inactive,–
CCOC(=O)C(C)OC(=O)c1cc(Oc2ccc(C(F)(F)F)cc2Cl)ccc1[N+](=O)[O-] (stereo not given),inactive,–
COCC(C)N(C(=O)CCl)c1c(C)csc1C (stereo not given),inactive,–
CC1(C)CCC(=Cc2ccc(Cl)cc2)C1(O)Cn1cncn1 (stereo not given),inactive,–

SMILES,outcome,AC50
CCCC(=NOCC)C1=C(O)CC(CC(C)SCC)CC1=O (stereo not given),inactive,–
CC1(C)CON(Cc2ccccc2Cl)C1=O,inactive,–
CCOP(=O)(OCC)Oc1nc(Cl)c(Cl)cc1Cl,inactive,–
Cc1cnc(C2=NC(C)(C(C)C)C(=O)N2)c(C(=O)O)c1 (stereo not given),inactive,–
CO/N=C(/C1=NOCCO1)c1ccccc1Oc1ncnc(Oc2ccccc2Cl)c1F,–,17.8 µM (active)
OC(c1ccc(Cl)cc1)(c1ccc(Cl)cc1)C(Cl)(Cl)Cl,inactive,–
CCOc1nc(F)cc2nc(S(=O)(=O)Nc3c(Cl)cccc3Cl)nn12,inactive,–
O=C(Nc1ccccc1-c1ccc(Cl)cc1)c1cccnc1Cl,inactive,–
CNC(=O)N(C)c1nnc(C(C)(C)C)s1,inactive,–
CCOc1nc(C(Cl)(Cl)Cl)ns1,inactive,–
CC1(C)C(C=C(Cl)Cl)C1C(=O)OC(C#N)c1cccc(Oc2ccccc2)c1 (stereo not given),inactive,–
COCc1cnc(C2=NC(C)(C(C)C)C(=O)N2)c(C(=O)O)c1 (stereo not given),inactive,–
N#CN=C1SCCN1Cc1ccc(Cl)nc1,inactive,–
COC(=O)c1c(C(F)F)nc(C(F)(F)F)c(C2=NCCS2)c1CC(C)C,inactive,–
COP(=S)(OC)SCn1nnc2ccccc2c1=O,inactive,–
Nc1cnn(-c2ccccc2)c(=O)c1Cl,inactive,–
CCC(C)n1c(=O)[nH]c(C)c(Br)c1=O (stereo not given),inactive,–
COP(=S)(OC)Oc1ccc([N+](=O)[O-])c(C)c1,inactive,–
CC(C)Oc1cccc(NC(=O)c2ccccc2C(F)(F)F)c1,inactive,–
CCNP(=S)(OC)O/C(C)=C/C(=O)OC(C)C (stereo not given),inactive,–
